Structures are written as SMILES. Where “and” joins values, the source holds several entries; their conditions need not be identical. Identical values can stand only once. Results filed as inconclusive are left out. Calls of active or inactive are those of the source.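 The calls were made as follows, unless noted: active = normalized viability below 100% at a tested concentration; inactive = the rest.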

These results are taken from PubChem BioAssay.

Assay [1] can be described thus: growth inhibition of DIPG glioma cells, dose response, cell-based, SU-DIPG-XIII, MIPE5.0, CellTiter-Glo, qHTS (AID 1347064; cut-off not given, nearly all actives have AC50 up to about 23 µM;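 as to AC50: cells exposed to compound for 48 hours before the viability read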). As to conditions: SU-DIPG-XIII viability, CellTiter-Glo ATP luminescence.
A short description of assay [2]: SU-DIPG-VI glioma cell viability, MIPE4.0 library, CellTiter-Glo luminescence, qHTS (AID 1347066; cut-off not given, nearly all actives have AC50 up to about 30 µM;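 also: cells exposed to compound for 48 hours before readout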). The settings on record: CellTiter-Glo ATP luminescence.
Assay [3] is described as follows: JHH-DIPG-1 glioma cell viability, MIPE5.0 library, CellTiter-Glo luminescence, qHTS (AID 1347067; cut-off not given, nearly all actives have AC50 up to about 26 µM;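 also: cells exposed to compound for 48 hours before readout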). The settings on record: JHH-DIPG-1 glioma viability, CellTiter-Glo ATP luminescence.
The nature of assay [4]: SU-DIPG-XXV glioma cell viability, MIPE5.0 library, qHTS (AID 1347068; cut-off not given, nearly all actives have IC50 up to about 30 µM).
Assay [5] can be described thus: sensitizers of A549 cells to miR-34 induction, primary screen, imaging, A549 dox-inducible miR-34, nuclei and caspase counts (AID 1347080;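 active = compounds whose cell count with miR-34 switched on is under 0.7 times the count with it off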). As to conditions: A549 miR-34 inducible, Hoechst nuclei count, 48 h.
Assay [6] in a line: survival rescue of mitochondrial mutant cells in low glucose, primary screen, MELAS cybrids, Rieske KO mouse fibroblasts, CellTiter-Glo (AID 1508586;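 active = mean z-score across replicates of 1.96 or higher in either the MELAS or the Rieske mutant cell line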;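 also: z relative to plate mean and SD of compound and empty wells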).
Assay [7] in a line: ovarian cancer cell viability with rucaparib, profiling panel, oncology-focused library, rucaparib conditional (AID 1508598). The settings on record: patient-derived ovarian cancer cells, CellTiter-Glo viability, 144 h, stronger effect = lower value.
Assay [8] in a line: viability loss in pontine glioma line – cell-based, SU-DIPG-XXV, MIPE5.0, CellTiter-Glo, qHTS, dose response (AID 1347065; cut-off not given, nearly all actives have AC50 up to about 26 µM;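 also: cells exposed to compound for 48 hours before ATP readout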). The settings on record: CellTiter-Glo ATP luminescence.
Assay [9] is described as follows: viability rescue of complex I mutant cybrids, primary screen, cell-based, galactose medium, ATP luminescence (AID 1645843;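 active = z-score of at least 1.8 in each of two replicates, scored against plate mean and spread of sample wells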;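 also: positive z means more ATP and so rescue of galactose-driven cybrid death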). The settings on record: complex I mutant cybrid cells, 72 h, stronger effect = higher value.
Assay [10] can be described thus: modifiers of HSF1 nuclear foci, imaging, Selleck Cancer Library (AID 1347162; in the data active = plate-normalised HSF1 focus index below about 0.46). As to conditions: human cells, at 10 µM; SSMD: measured here: HSF1 foci SSMD mean; cell count: measured here: cell number; plate-normalised HSF1 focus index: stronger effect = lower value.
[11] abbreviates: stronger effect = lower value, cell number ratio, induced over uninduced.
The mark [12] stands for this setting: measured here: relative caspase fold change +Dox/-Dox.
The mark [13] stands for this setting: measured here: total cells with miR-34 induction, stronger effect = lower value.
Setting [14] is: measured here: total cells without miR-34 induction.
[15] abbreviates: MELAS cybrid survival, CellTiter-Glo 48 h, stronger effect = higher value.
Where [16] appears, read: Rieske KO mouse fibroblast survival, CellTiter-Glo 72 h.

Turning to `Cc1ccc2nc(NC(=O)CSc3nc4c(c(=O)n3-c3ccccc3)SCC4)sc2c1`, the result in assay [1], in assay [2], in [3] and in assay [4] was inactive. For the same compound, the results for the fold change in assay [5] (setting [11]) and in assay [5] (setting [12]) were 1.08 (inactive) and 1.26, respectively. For the same compound, the cell count in assay [5] (setting [13]) was found to be 7960; in [5] (setting [14]), 7340. Also, the figures for the z-score in assay [6] (setting [15]) and in [6] (setting [16]) were -0.206 (inactive) and -0.109, respectively. The viability in [7] (at 0.000305 µM, OCI-C5x cells, with rucaparib 10 µM, 100% = cells with rucaparib alone) was 116% (inactive); in assay [7] (at 0.000305 µM, OCI-C5x cells, without rucaparib), 106% (inactive); in assay [7] (at 0.000305 µM, OCI-P5x cells, with rucaparib 20 µM, 100% = cells with rucaparib alone) it was 106% (inactive); in assay [7] (at 0.000305 µM, OCI-P5x cells, without rucaparib), 100% (inactive); in assay [7] (at 0.00122 µM, OCI-C5x cells, with rucaparib 10 µM, 100% = cells with rucaparib alone), 113% (inactive); in assay [7] (at 0.00122 µM, OCI-C5x cells, without rucaparib), 109% (inactive). Also, the viability is 102% (inactive) in assay [7] (at 0.00122 µM, OCI-P5x cells, with rucaparib 20 µM, 100% = cells with rucaparib alone); 101% (inactive) in assay [7] (at 0.00122 µM, OCI-P5x cells, without rucaparib); 113% (inactive) in assay [7] (at 0.00488 µM, OCI-C5x cells, with rucaparib 10 µM, 100% = cells with rucaparib alone); 118% (inactive) in assay [7] (at 0.00488 µM, OCI-C5x cells, without rucaparib); 107% (inactive) in [7] (at 0.00488 µM, OCI-P5x cells, with rucaparib 20 µM, 100% = cells with rucaparib alone); 95.3% (active) in assay [7] (at 0.00488 µM, OCI-P5x cells, without rucaparib). Besides, the viability in assay [7] (at 0.0195 µM, OCI-C5x cells, with rucaparib 10 µM, 100% = cells with rucaparib alone) was 116% (inactive); in assay [7] (at 0.0195 µM, OCI-C5x cells, without rucaparib), 114% (inactive); in assay [7] (at 0.0195 µM, OCI-P5x cells, with rucaparib 20 µM, 100% = cells with rucaparib alone), 105% (inactive); in [7] (at 0.0195 µM, OCI-P5x cells, without rucaparib) it was 99.2% (active); in [7] (at 0.0781 µM, OCI-C5x cells, with rucaparib 10 µM, 100% = cells with rucaparib alone), 112% (inactive); in [7] (at 0.0781 µM, OCI-C5x cells, without rucaparib), 115% (inactive). Also, the viability in [7] (at 0.0781 µM, OCI-P5x cells, with rucaparib 20 µM, 100% = cells with rucaparib alone) is 101% (inactive); in assay [7] (at 0.0781 µM, OCI-P5x cells, without rucaparib), 99.7% (active); in assay [7] (at 0.313 µM, OCI-C5x cells, with rucaparib 10 µM, 100% = cells with rucaparib alone), 112% (inactive); in assay [7] (at 0.313 µM, OCI-C5x cells, without rucaparib), 115% (inactive); in [7] (at 0.313 µM, OCI-P5x cells, with rucaparib 20 µM, 100% = cells with rucaparib alone), 106% (inactive); in assay [7] (at 0.313 µM, OCI-P5x cells, without rucaparib), 94.9% (active). The viability in assay [7] (at 1.25 µM, OCI-C5x cells, with rucaparib 10 µM, 100% = cells with rucaparib alone) was 117% (inactive); in assay [7] (at 1.25 µM, OCI-C5x cells, without rucaparib), 114% (inactive); in [7] (at 1.25 µM, OCI-P5x cells, with rucaparib 20 µM, 100% = cells with rucaparib alone), 97.6% (active); in assay [7] (at 1.25 µM, OCI-P5x cells, without rucaparib), 97.1% (active); in assay [7] (at 5 µM, OCI-C5x cells, with rucaparib 10 µM, 100% = cells with rucaparib alone), 164% (inactive); in assay [7] (at 5 µM, OCI-C5x cells, without rucaparib), 162% (inactive). For the same compound, the viability in assay [7] (at 5 µM, OCI-P5x cells, with rucaparib 20 µM, 100% = cells with rucaparib alone) was 76.9% (active); in assay [7] (at 5 µM, OCI-P5x cells, without rucaparib), 95.4% (active).

With `O=C(Nc1ccc(F)c(C(F)(F)F)c1)Nc1nnc(-c2ccncc2)s1`, the call in [1], in assay [2], in [3] and in [4] was inactive.

On to `CC1(N)CCN(c2cccnc2NC(=O)c2nc(-c3ncccc3C(F)(F)F)cnc2N)CC1`, for which the result in assay [1] and in assay [3] was inactive.

Consider `Cc1nnc(C(C)C)n1C1CC2CCC(C1)N2CCC(NC(=O)C1CCC(F)(F)CC1)c1ccccc1` (stereo unspecified), for which the result in assay [1], in [8], in [3] and in assay [4] was inactive. Also, the fold change in assay [5] (setting [11]) was 0.913 (inactive) and 0.876 (inactive); in [5] (setting [12]), 0.655 and 0.632. Further, the cell count in assay [5] (setting [13]) was 8280 and 7990; in assay [5] (setting [14]), 9060 and 9120. Moreover, the z-score is 0.322 (inactive) and -0.218 (inactive) in assay [6] (setting [15]); -0.412 and -0.846 in assay [6] (setting [16]); 0.505 (inactive) in [9].

For `Cc1c(-c2ccc(-c3ccccc3F)cc2)nc2ccc(F)cc2c1C(=O)O`, the outcome in assay [1] and in assay [3] was inactive.

For `O=C(/C=C/C#Cc1cccc(NS(=O)(=O)c2ccccc2)c1)NO`, the half-maximal activity concentration (AC50) in assay [1] was 1.29 µM (active); in [8], 1.82 µM (active); in assay [3], 1.82 µM (active). This compound registered an SSMD in [10] of -2.13. The cell count in assay [10] turned out to be 6610. In addition, the plate-normalised HSF1 focus index in [10] is 0.874 (inactive).

As for `CCCS(=O)(=O)Nc1ccc(F)c(C(=O)c2c[nH]c3ncc(Cl)cc23)c1F`, the call in assay [1], in assay [2] and in [4] was inactive. The fold change in assay [5] (setting [11]) is 0.766 (inactive); in assay [5] (setting [12]), 1.15. Also, the cell count in [5] (setting [13]) was 4220; in assay [5] (setting [14]), 5520. The results for the z-score in assay [6] (setting [15]) and in [6] (setting [16]) were -0.49 (inactive) and 0.575, respectively.

For the compound `Nc1ncnc2c1nc(Cl)n2[C@@H]1O[C@H](CO)[C@@H](O)[C@H]1O`, the AC50 is 16.6 µM (active) in assay [1] and 23.5 µM (active) in assay [2]. In [4], the result was inactive.

On to `O=C(NNc1ccccc1)c1ccncc1`, for which the compound was called inactive in assay [1], in assay [8] and in [4]. The fold change was 0.922 (inactive) in assay [5] (setting [11]) and 0.452 in assay [5] (setting [12]). Moreover, the cell count is 7960 in [5] (setting [13]) and 8630 in assay [5] (setting [14]). Besides, the values for the z-score in assay [6] (setting [15]) and in assay [6] (setting [16]) were -0.433 (inactive) and -1.65, respectively.

As for `COc1cccc(-c2ccc(NC(=O)C3=C(C(=O)O)CCC3)c(F)c2)c1`, the compound was called inactive in assay [1], in assay [8] and in assay [4].
